Assay outcomes deposited in PubChem by several laboratories.
Hits are enriched below; roughly 1.6% of the tested compounds scored in any of these assays.
ROCK2 blocker: inhibitors of human Rho kinase 2; O75116; purified ROCK2, Kinase-Glo ATP depletion luminescence; inhibition, % at 6 µM; 60,000 compounds, 0.35% hits; AID 604;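 active means inhibition above the screen-wide mean inhibition plus 3 SD, cut at about 18% in these data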
Her2 expr inh: lowers expression of human Her2 kinase; 65,000 compounds, 0.69% hits; HER2 level % of control, % at 10 µM; SKBR-3 HER2 protein level, AlphaScreen, 18-24 h; hits give low values; AID 645; P04626;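 active means HER2 level under 5% of the carrier-only control; inconclusive means no clear call, values can overlap the other calls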;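 further: lower value means stronger loss of Her2 protein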
Target sequence (P04626 whole entry, looked up): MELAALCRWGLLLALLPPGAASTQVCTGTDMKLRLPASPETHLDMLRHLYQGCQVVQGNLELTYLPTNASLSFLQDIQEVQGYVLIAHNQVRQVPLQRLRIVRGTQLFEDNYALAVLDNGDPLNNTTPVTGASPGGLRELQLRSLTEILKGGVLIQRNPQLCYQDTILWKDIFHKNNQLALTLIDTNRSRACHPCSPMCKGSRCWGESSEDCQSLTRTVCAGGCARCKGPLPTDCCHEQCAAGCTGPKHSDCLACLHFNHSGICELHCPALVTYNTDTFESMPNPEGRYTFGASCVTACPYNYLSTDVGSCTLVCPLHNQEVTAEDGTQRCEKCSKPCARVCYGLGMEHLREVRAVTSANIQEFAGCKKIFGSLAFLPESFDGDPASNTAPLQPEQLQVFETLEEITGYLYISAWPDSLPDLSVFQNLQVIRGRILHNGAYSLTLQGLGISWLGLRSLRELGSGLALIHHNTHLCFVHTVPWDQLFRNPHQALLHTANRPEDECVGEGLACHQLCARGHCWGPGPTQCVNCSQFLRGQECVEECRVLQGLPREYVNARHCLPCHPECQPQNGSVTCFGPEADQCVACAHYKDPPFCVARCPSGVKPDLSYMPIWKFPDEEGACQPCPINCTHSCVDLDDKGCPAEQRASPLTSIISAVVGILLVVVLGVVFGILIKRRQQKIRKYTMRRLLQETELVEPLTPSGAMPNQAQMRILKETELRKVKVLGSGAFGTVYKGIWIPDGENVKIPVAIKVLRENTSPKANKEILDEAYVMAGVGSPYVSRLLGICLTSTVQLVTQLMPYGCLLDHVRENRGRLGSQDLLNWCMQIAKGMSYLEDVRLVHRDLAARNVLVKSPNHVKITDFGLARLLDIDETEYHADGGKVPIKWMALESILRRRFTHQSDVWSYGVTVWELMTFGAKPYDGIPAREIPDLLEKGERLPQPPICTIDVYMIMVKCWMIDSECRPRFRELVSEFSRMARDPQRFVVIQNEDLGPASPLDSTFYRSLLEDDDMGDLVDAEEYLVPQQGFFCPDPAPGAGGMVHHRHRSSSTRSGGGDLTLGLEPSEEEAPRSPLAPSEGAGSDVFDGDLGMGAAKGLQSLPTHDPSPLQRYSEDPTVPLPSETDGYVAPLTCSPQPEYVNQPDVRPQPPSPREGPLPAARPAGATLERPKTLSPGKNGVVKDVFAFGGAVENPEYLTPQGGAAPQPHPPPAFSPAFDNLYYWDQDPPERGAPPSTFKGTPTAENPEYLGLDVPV
SK-BR-3 tox 24h: SK-BR-3 proliferation inhibitors. viability, % at 10 µM. SK-BR-3 viability, CellTiter-Glo ATP luminescence, 24 h; hits give low values. 41,000 compounds, 0.47% hits. AID 847;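 active means viability at or below the median of all test compounds minus 3 SD, in both replicates if run twice, cut at about 45% in these data; inconclusive means duplicate replicates that disagree with each other; inactive means viability above that cutoff in every replicate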
WNV protease inh: WNV NS2B-NS3 proteinase inhibition; P06935; WNV NS2B-NS3 protease, fluorogenic substrate Ex360/Em465; hits give low values; z-score (no concentration beside the values); 65,000 compounds, 0.18% hits; AID 577; in the data active means z-score below about -3
PKA inh: PKA (human) kinase inhibition. P17612. PKA Kemptide phosphorylation, Kinase-Glo ATP luminescence. inhibition, % at 6 µM. 65,000 compounds, 0.1% hits. AID 524;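 active means inhibition above the screen-wide mean inhibition plus 3 SD, cut at about 21% in these data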
Hsp90 block: displaces geldanamycin probe from tumor Hsp90. P07900. NCI-N417 lysate Hsp90, Cy3B-geldanamycin FP displacement. inhibition, % at 30 µM. 64,000 compounds, 0.35% hits. AID 429;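 active means inhibition above 50%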
Each line names hits and unclear results; the compound was inactive in the other large screens.

COc1cccc(-n2c(SCC(=O)N3CCCC3)nc3c([nH]c4ccccc43)c2=O)c1	none (no result: SK-BR-3 tox 24h)
Cc1cc(C)nc(N2CCC(C(=O)NCc3cccc(C(F)(F)F)c3)CC2)n1	SK-BR-3 tox 24h 40
COc1ccccc1-n1c(C)nnc1SCC(=O)Nc1cc(C)cc(C)c1	WNV protease inh -9.13
O=C(NCc1ccc2c(c1)OCO2)c1ccc2snnc2c1	ROCK2 blocker 38.2
CCc1ccc(C2CC(=O)N3CN(c4ccccc4)CSC3=C2C#N)cc1 (stereo unspecified)	Her2 expr inh -18 (no result: SK-BR-3 tox 24h)
COc1ccc(C)cc1NS(=O)(=O)c1cccc2nonc12	none (no result: ROCK2 blocker, Hsp90 block)
O=C(O)c1cc(O)c2c(c1)C(=O)c1cccc(O)c1C2=O	Hsp90 block 138.8
O=C(NCc1cccs1)c1nc2c(nnn2Cc2ccccc2Cl)c(=O)[nH]1	Her2 expr inh 0.0, SK-BR-3 tox 24h 22
CN1CCN(c2ccc(Cl)cc2NC(=O)c2ccc(S(=O)(=O)N3CCCCCC3)cc2)CC1	Her2 expr inh -6.0 (no result: SK-BR-3 tox 24h)
CCOC(=O)Cn1nnnc1CN(Cc1ccc(OC)cc1)Cc1cc2cc(C)ccc2[nH]c1=O	SK-BR-3 tox 24h 39
CN1CCN(C(=O)CSc2nc(-c3cccs3)ccc2C#N)CC1	none
Cc1cccc2cc(C#N)c(NCCNS(=O)(=O)c3ccc4c(c3)OCCO4)nc12	SK-BR-3 tox 24h 30
CCN(Cc1ccncc1)S(=O)(=O)c1ccc(C(C)=O)cc1	none (no result: SK-BR-3 tox 24h)
COc1ccc(-c2oc3ncnc(NCCN4CCOCC4)c3c2-c2ccc(OC)cc2)cc1	none
CCOC(=O)N1CCN(S(=O)(=O)c2cccc3ccc(C)nc23)CC1	none
O=c1[nH]cnc2cc(-c3ccccc3)sc12	none
CCN(CC)c1ccc2c(Cl)c(Br)c(=O)oc2c1	Her2 expr inh -27.5, SK-BR-3 tox 24h inconclusive
O=C(/C=C/c1ccc(O)c(O)c1)OCCc1ccccc1	Hsp90 block 89.7 (no result: ROCK2 blocker, Her2 expr inh, SK-BR-3 tox 24h, WNV protease inh, PKA inh)
OCCNC1=NCCN1	WNV protease inh -3.2
Cc1cn([C@H]2C[C@@H](N=[N+]=[N-])[C@@H](CO)O2)c(=O)[nH]c1=O	none (no result: ROCK2 blocker, Her2 expr inh, SK-BR-3 tox 24h, WNV protease inh, PKA inh)
Cc1cc(C)c2nc(Nc3nc(C)cc(=O)[nH]3)nc(C)c2c1	Her2 expr inh 0.2 (no result: SK-BR-3 tox 24h)
OCCN1CCN(CCCN2c3ccccc3Sc3ccc(C(F)(F)F)cc32)CC1	Her2 expr inh -9.1, SK-BR-3 tox 24h 15.6
CCOC(=O)c1c(-c2cccs2)csc1NC(=O)CN1CCOCC1	none (no result: SK-BR-3 tox 24h)
CN1/C(=N\O)c2cccc3cccc1c23	ROCK2 blocker 37
CCOc1nc(C#N)nc(N2CCCCC2)n1	SK-BR-3 tox 24h 39
Cc1cc(-n2[nH]c(C)c(C)c2=O)nc(-c2ccccc2O)n1	SK-BR-3 tox 24h 39.5
COc1ccc(C)cc1S(=O)(=O)N(CC(=O)N1CCCC1)c1ccccc1	none
CC(C)Cc1nc2oc3c(N4CCN(CCO)CC4)ncnc3c2c2c1CCCC2	Her2 expr inh -3.6
Cc1cc(NC(=O)CCS(=O)(=O)c2nc(-c3ccccc3)cc(C(F)(F)F)n2)no1	SK-BR-3 tox 24h 39 (no result: Her2 expr inh)
Cc1c(C)c2cc(Cl)c(OCc3nn[nH]n3)cc2oc1=O	none
COc1ccc(C(=O)C(CN2CCCC2)c2ccccc2)cc1 (stereo unspecified)	Her2 expr inh -6.9
N#CC1=C(N)Oc2n[nH]c(-c3ccc(F)cc3)c2C1c1ccncc1 (stereo unspecified)	none
CCOC(=O)CNC(=O)C(Cc1ccccc1)NS(=O)(=O)c1cccs1 (stereo unspecified)	WNV protease inh -3.4 (no result: ROCK2 blocker, Hsp90 block)
COc1ccc(CCNc2oc(COc3ccccc3F)nc2C#N)cc1	Her2 expr inh -29.9
Cc1ccc(C(=O)OCc2cn3ccccc3n2)cc1	none (no result: SK-BR-3 tox 24h)
O=C(c1cccs1)N1CCC(c2ccccc2)C1 (stereo unspecified)	none
CN1CCN(S(=O)(=O)c2ccc(NC(=O)c3cccc(S(=O)(=O)N4CCCC4)c3)cc2)CC1	none
COc1cccc2c1C(=O)c1c(O)c3c(c(O)c1C2=O)C[C@@](O)(C(=O)CO)C[C@@H]3O[C@H]1C[C@H](N)[C@H](O)[C@H](C)O1	Hsp90 block 73
COC(=O)c1c(-c2cc(OC)c(OC)c(OC)c2)c2ccc(OCc3ccccn3)cc2c(=O)n1-c1ccc(N)cc1	none (no result: ROCK2 blocker, Her2 expr inh, SK-BR-3 tox 24h, WNV protease inh, PKA inh)
CCOc1ccc(NC(=O)CN(C)c2nnnn2-c2ccccc2)cc1OCC	none (no result: ROCK2 blocker, Hsp90 block)
COc1ccc2c(=O)c3c(=O)n(Cc4ccco4)c(-c4cc(OC)c(OC)c(OC)c4)nc3oc2c1	SK-BR-3 tox 24h 27
O=C(O)CCC(=O)Nc1nnc(C(F)(F)F)s1	SK-BR-3 tox 24h 40
O=C(c1coc2ccccc2c1=O)N1CCN(c2cccc(C(F)(F)F)c2)CC1	none (no result: ROCK2 blocker, Hsp90 block)
COCCCN1C(=O)C(=O)/C(=C(/O)c2ccc(OC(C)C)cc2)C1c1cccnc1 (stereo unspecified)	none
CCSCCOC(=O)C1=C(C)NC(=O)NC1c1ccc2c(c1)OCO2 (stereo unspecified)	none (no result: SK-BR-3 tox 24h)
Clc1ccc(CSc2nnc([C@@H]3CCCN3)o2)cc1Cl	none
CCOC(=O)Cn1nnnc1CN(Cc1ccc(OC)cc1)Cc1cc2cc(CC)ccc2[nH]c1=O	none
O=C(CSc1oc(-c2ccccc2)nc1S(=O)(=O)c1ccc(F)cc1)NCC1CCCO1 (stereo unspecified)	Her2 expr inh -21 (no result: ROCK2 blocker, WNV protease inh, Hsp90 block)
Cc1c(Cl)cccc1NC(=O)c1cc(C2CC2)on1	none (no result: SK-BR-3 tox 24h)
CCOC(=O)c1c(-c2cccs2)csc1NC(=O)c1ccco1	Her2 expr inh -28.0
CC(C)(C)NC(=O)CSc1nc(O)cc(=O)n1-c1ccccc1F	none (no result: ROCK2 blocker, Hsp90 block)
CC(C)C(=O)Nc1cccc(C(=O)Nc2nccs2)c1	none
CCC(C)NC(=O)c1cnn2c1NC(c1ccc3c(c1)OCO3)CC2C(F)(F)F (stereo unspecified)	Her2 expr inh -28.9
COc1ccc(Cl)cc1C(=O)Nc1ccccc1N1CCN(C)CC1	Her2 expr inh -18
O=C(c1cccs1)N1CCN(C(=O)c2ccco2)c2ccccc2C1	WNV protease inh -4.8
COC(=O)c1sc(NC(=O)c2ccco2)nc1C	none (no result: SK-BR-3 tox 24h)
O=c1c(O)c(-c2ccc(O)c(O)c2)oc2cc(O)cc(O)c12	Hsp90 block 103 (no result: ROCK2 blocker, Her2 expr inh, SK-BR-3 tox 24h, WNV protease inh, PKA inh)
COc1cc(NS(=O)(=O)CC(C)C)c2ncccc2c1	none (no result: ROCK2 blocker, Her2 expr inh, SK-BR-3 tox 24h, WNV protease inh, PKA inh)
CC(NC(=O)OCc1ccccc1)C(=O)N1CC(O)CC1C(=O)O (stereo unspecified)	none
O=C(Nc1ccccc1O)c1cc(S(=O)(=O)N2CCOCC2)c(Cl)cc1Cl	none (no result: SK-BR-3 tox 24h)
CCOC(=O)c1cccc(NC(=O)CNC(=O)C2CCCCC2)c1	none
C/C(CC1(O)C(=O)N(Cc2ccccc2)c2ccccc21)=N\O (stereo unspecified)	WNV protease inh -6.4
Cn1cc(C(=O)N2CCN(C(=O)c3ccco3)CC2)c2c3ccccc3n(C)c2c1=O	none
Cc1ccc(NC(=O)CNc2cccc(C)c2C)c(C)c1	Her2 expr inh -28 (no result: SK-BR-3 tox 24h)
COc1cccc(CNC(=O)Cn2c(=O)oc3ccccc32)c1OC	none (no result: SK-BR-3 tox 24h)
Clc1ccc(CSC2=NCCCN2)cc1Cl	Her2 expr inh -17 (no result: SK-BR-3 tox 24h)
Cc1[nH]nc2c1C(c1ccc(-c3ccccc3C#N)o1)C(C#N)=C(N)O2 (stereo unspecified)	ROCK2 blocker 40
C[C@@H](Oc1ccc(Oc2cnc3ccc(Cl)cc3n2)cc1)C(=O)O	none (no result: ROCK2 blocker, Her2 expr inh, SK-BR-3 tox 24h, WNV protease inh, PKA inh)
O=C(CCN1CCN(c2ccccc2F)CC1)c1ccc(Br)cc1	Her2 expr inh -16 (no result: SK-BR-3 tox 24h)
